These results are taken from PubChem BioAssay (Tox21).

The nature of experiment [1]: qHTS assay to identify small molecule antagonists of the sonic hedgehog signaling (Shh) pathway (AID 1259369). Also: nearly all actives have a fitted effect of over 45% in size. Also: potency is read from the fitted curve at half-maximal effect. The note with it: NIH/3T3 Gli1-Luc reporter, Shh antagonist, luminescence 24 h; series mostly up to 92.4 µM. The gist of the method: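 Screening used 3T3Gli1-Luc cells at 2,000 per well, compounds delivered in DMSO, and conditioned medium as agonist stimulus; plates incubated 24hr at 37 C and 5% CO2 before a 30min luciferase step.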

A short description of experiment [2]: qHTS assay to identify small molecule agonists of the androgen receptor (AR) signaling pathway in the presence of an antagonist - cell viability counter screen (AID 1259379; active = well fitted curve in the direction sought with a large enough effect in the repeat runs; an effect the other way counts as inactive or inconclusive;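 also: MDA-kb2 human breast cancer cells carrying an MMTV luciferase reporter; nearly all actives have a fitted effect of over 25% in size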). Particulars: MDA-kb2 viability, CellTiter-Fluor, 16 h; series mostly up to 92.4 µM. In short, it runs like this: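 In MDA-kb2 cells (human breast carcinoma, MMTV-luciferase), compounds at 15 concentrations plus 3.0uM nilutamide; 16 hr, 37C, 0% CO2; CellTiter-Fluor fluorescence read for viability.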

Experiment [3] in a line: qHTS assay to identify small molecule antagonists of the estrogen receptor beta (ER-beta) signaling pathway - cell viability counter screen (AID 1259382; active = well fitted curve in the direction sought with a large enough effect in the repeat runs; an effect the other way counts as inactive or inconclusive;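 also: HEK293T cells carrying ER-beta-UAS-bla reporter stimulated with estradiol; nearly all actives have a fitted effect of over 55% in size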). The note with it: ER-beta-UAS-bla HEK293T viability, CellTiter-Glo luminescence, 16 h; series mostly up to 92.4 µM. In short, it runs like this:
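Tox21 10K library tested in qHTS format on ER-beta-bla HEK293T cells stimulated with 1nM E2; 16 hr treatment at 37C. Same-well CellTiter-Glo luminescence served as the cell viability measure.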

A short description of experiment [4]: qHTS assay to identify small molecule agonists or antagonists of the thyroid stimulating hormone receptor (TSHR) signaling pathway - wild type cell line counter screen (AID 1259384). The note with it: HEK293 wild type, cAMP HTRF counter-screen; series mostly up to 92.4 µM. The gist of the method:
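Wild-type HEK293 cells were plated 18 h at 37 C/5% CO2, pin-dosed with compound plus Ro20-1724 medium, held 30 min at room temperature, then given cAMP-d2 and anti-cAMP-cryptate; fluorescence was read after 1 h. Fifteen concentrations, triplicate.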

Experiment [5] in a line: qHTS assay to identify small molecule agonists of the estrogen receptor beta (ER-beta) signaling pathway - cell viability counter screen (AID 1259380; active = well fitted curve in the direction sought with a large enough effect in the repeat runs; an effect the other way counts as inactive or inconclusive; also: nearly all actives have a fitted effect of over 30% in size). The note with it: ER-beta-bla HEK293T viability, CellTiter-Glo luminescence, 16 h; series mostly up to 92.4 µM. In short, it runs like this:
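Viability of ER-beta-UAS-bla HEK293T cells was determined by CellTiter-Glo luminescence following 16 hr treatment with test compounds at 37C.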

The target in experiment [6] is Thyrotropin receptor (Homo sapiens) (UniProt P16473). Kind of experiment: qHTS assay to identify small molecule antagonists of the thyroid stimulating hormone receptor (TSHR) signaling pathway (AID 1259385). Also: nearly all actives have a fitted effect of over 20% in size. The note with it: TSHR-HEK293 cAMP HTRF, TSH-stimulated antagonist mode; series mostly up to 92.4 µM. In short, it runs like this:
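TSHR-HEK293 cells were plated and held 18 h at 37C/5% CO2, then given compound plus Ro20-1724 and stimulated with TSH at 1.5 ng/mL final. After 30 min at room temperature, cAMP was detected with cAMP-d2/anti-cAMP-cryptate (1 h) by fluorescence.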

Molecules are shown by their SMILES. Where “and” joins values, the source holds several entries; their conditions need not be identical. Identical values can stand only once. Records with an inconclusive call do not appear. Calls of active or inactive are those of the source. Unless noted, calls follow the shape of the full dose curve.

Thyrotropin receptor (Homo sapiens), sequence (P16473 whole entry, looked up): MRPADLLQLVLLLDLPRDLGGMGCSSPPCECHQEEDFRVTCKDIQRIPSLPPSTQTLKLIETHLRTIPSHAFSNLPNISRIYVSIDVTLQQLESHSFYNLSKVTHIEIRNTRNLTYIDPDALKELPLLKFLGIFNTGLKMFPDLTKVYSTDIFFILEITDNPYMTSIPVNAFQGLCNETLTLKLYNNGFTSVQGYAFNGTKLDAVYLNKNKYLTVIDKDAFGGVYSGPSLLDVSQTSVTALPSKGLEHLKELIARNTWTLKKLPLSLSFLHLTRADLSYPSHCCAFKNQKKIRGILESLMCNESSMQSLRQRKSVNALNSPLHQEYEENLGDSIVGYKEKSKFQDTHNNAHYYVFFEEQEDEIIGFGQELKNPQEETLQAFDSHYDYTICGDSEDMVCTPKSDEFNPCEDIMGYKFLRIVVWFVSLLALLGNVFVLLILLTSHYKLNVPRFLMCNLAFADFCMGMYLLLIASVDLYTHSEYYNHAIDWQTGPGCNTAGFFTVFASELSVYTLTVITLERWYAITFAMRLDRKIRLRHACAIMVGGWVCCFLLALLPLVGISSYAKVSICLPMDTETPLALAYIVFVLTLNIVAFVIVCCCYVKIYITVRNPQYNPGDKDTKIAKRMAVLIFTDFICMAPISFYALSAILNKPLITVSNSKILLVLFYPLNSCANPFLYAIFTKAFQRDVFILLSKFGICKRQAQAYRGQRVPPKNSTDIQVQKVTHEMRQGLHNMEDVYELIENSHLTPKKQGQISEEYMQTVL

On to `C[C@]12CC[C@@H]3c4ccc(O)cc4CC[C@H]3[C@@H]1CC[C@@H]2O`, for which the Potency in experiment [1] is 3.06 µM (active) and 5.45 µM (active). Besides, the Potency entry in experiment [2], in experiment [3] and in experiment [4] was “inactive” throughout.

`COC(=O)c1ccc(C)cc1`: the Potency entry in experiment [1], in experiment [5], in experiment [3], in experiment [4] and in experiment [6] was “inactive” throughout.

As to `CC(=O)O[C@]1(C(C)=O)CC[C@H]2[C@@H]3C=C(C)C4=CC(=O)CC[C@]4(C)[C@H]3CC[C@@]21C`, the Potency result in experiment [5], in experiment [3], in experiment [4] and in experiment [6] was “inactive” in each case.

Take `CC1(C)OC(=O)NC1=O`: the Potency result in experiment [1], in experiment [5], in experiment [3], in experiment [4] and in experiment [6] was “inactive” throughout.
